Assay results reported in PubChem BioAssay (NCI).
About 79,000 compounds went through this panel and 15% of them were active in at least one assay; those are over-represented in the sample as a whole. Rule as the data show it: active = growth inhibition above about 70%; inactive = the rest.

Legend:
[1] = NCI Yeast Anticancer Drug Screen. Data for the rad50 strain (AID 155);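 also: 0% = growth of vehicle-only cultures of the same strain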; conditions: S. cerevisiae rad50 strain growth inhibition; at 50.0 µM; active compounds read high
In short: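 Cells are treated with compound, grown, and their growth is then scored against vehicle-only cultures of the same repair-deficient yeast strain.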

[2] = NCI Yeast Anticancer Drug Screen. Data for the mec2-1 strain (AID 157); conditions: S. cerevisiae mec2-1 strain, at 50.0 µM, active compounds read high
In short: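 Growth inhibition is read against vehicle-treated controls after compound exposure of the mec2-1 yeast strain, which is defective in DNA damage repair or cell cycle control.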

[3] = NCI Yeast Anticancer Drug Screen. Data for the sgs1 mgt1 strain (AID 161);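 also: 0% = growth of cultures given vehicle only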; conditions: S. cerevisiae sgs1 mgt1 strain, at 50.0 µM, active compounds read high
In short: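 Percent growth inhibition was derived by comparing compound-exposed mutant yeast with vehicle-exposed cultures. The strain carries alterations in DNA damage repair.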

[4] = NCI Yeast Anticancer Drug Screen. Data for the cln2 rad14 strain (AID 165);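 also: 0% = growth equal to vehicle treated cultures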; conditions: S. cerevisiae cln2 rad14 strain, at 50.0 µM, active compounds read high
In short: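 Growth inhibition, relative to vehicle-treated controls, is the read-out. The test organism is a yeast strain with defined genetic alterations, cln2 rad14.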

[5] = NCI Yeast Anticancer Drug Screen. Data for the bub3 strain (AID 167); conditions: S. cerevisiae bub3 mutant strain, at 50.0 µM, active compounds read high
In short: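 Part of a panel of yeast mutants defective in DNA damage repair or cell cycle regulation. Each strain is grown with compound, and inhibition is calculated relative to solvent-treated cultures.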

[6] = NCI Yeast Anticancer Drug Screen. Data for the mlh1 rad18 strain (AID 175); conditions: S. cerevisiae mlh1 rad18 strain growth inhibition; at 50.0 µM; active compounds read high
In short: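 Cells of a genetically altered yeast strain, deficient in DNA damage repair, were treated with compound. Their growth was then compared with that of vehicle-treated cultures to give inhibition.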

Measured: growth inhibition

COC(=O)CCOc1ccccc1
inactive: [1] 15.1% | [2] 5.1% | [3] 0.25% | [4] 11.9% | [5] -8.8% | [6] -18.8%

CCOC(=O)c1c(C)[nH]c(C2=NCCC2)c1C
inactive: [1] -8.7% | [2] 5.3% | [3] 1.7% | [4] -55.9% | [5] 2.95% | [6] -5.95%

COC(=O)CCC(=O)c1ccc2c(c1)CC1(C2)Cc2ccc3c(c2C1)CCCC3=O (configuration not stated)
inactive: [1] -10.9% | [2] -27.1% | [3] -14.1% | [4] 5.9% | [5] -13.6% | [6] -4.25%

C/C=C/C1OC(OC)(OC)C1(OC)OC (configuration not stated)
inactive: [1] 38.8% | [2] 9.85% | [3] 18.9% | [4] 3.25% | [5] 11.3% | [6] 11.6%

CCOc1c2c(nn(C)c1=O)Oc1ccccc1N2CCCN1CCOCC1
inactive: [1] -27.6% | [2] -0.25% | [3] -18.1% | [4] 2.3% | [5] 3.95% | [6] -4.6%

COC(=O)CCCCCNC(=O)NCCCCCC(=O)OC
inactive: [1] 4.6% | [2] -21% | [3] -1.2% | [4] 6.25% | [5] -11.4% | [6] 19.1%

Nc1ncnc2c(C3OC(CO)C(O)C3O)nsc12 (configuration not stated)
inactive: [1] -6.8% | [2] -23.6% | [3] -37.1% | [4] -15.2% | [5] -32.1% | [6] -38%

NCCSSC/C=C\CSSCCN
inactive: [1] 2.65% | [2] 1.5% | [3] -24.1% | [4] 16.2% | [5] -15.8% | [6] -12.9%

OCC1NCC(O)C(O)C1O (configuration not stated)
inactive: [1] -6.6% | [2] -11.6% | [3] -14.4% | [4] 2.3% | [5] -8.3% | [6] 7.25%

O=C(Nc1ccc(NC(=O)OCc2ccccc2)c(Cl)c1)OCc1ccccc1
inactive: [1] 20.4% | [2] 11.3% | [3] 6.85% | [4] -26.6% | [5] 6.3% | [6] 3%

OC(CCl)(CCl)CCl
inactive: [1] 9.5% | [2] -11.9% | [3] -9.7% | [4] -16.5% | [5] -2.05% | [6] 18.8%

CN(C=O)c1ccccc1
inactive: [1] 3.6% | [2] 1.8% | [3] 6.15% | [4] 11.7% | [5] 2.05% | [6] 3.05%

COCCOC(=O)C(O)c1ccccc1 (configuration not stated)
inactive: [1] 23.9% | [2] 13.9% | [3] 9.05% | [4] 9% | [5] 12.8% | [6] 10.4%

CCC(=O)Oc1cc(C(C)(C)C)c(OC(=O)CC)cc1C(C)(C)C
inactive: [1] 3.45% | [2] -13.9% | [3] 10.6% | [4] 12.3% | [5] 10.9% | [6] 35.4%

N#C/C(=C/c1cccnc1)C(=O)c1ccccc1
inactive: [1] -6.1% | [2] -18.9% | [3] 1.3% | [4] 12.6% | [5] -22.6% | [6] 7.15%

CCC1CCCC1=O (configuration not stated)
inactive: [1] -8.75% | [2] -10.1% | [3] -9.9% | [4] 8.6% | [5] 10.4% | [6] -8.55%

Cc1cccc(C(C#N)C(=O)CCCC(=O)Nc2ccccc2[N+](=O)[O-])c1 (configuration not stated)
inactive: [1] -44.1% | [2] 9.4% | [3] 5.15% | [4] -36.6% | [5] 6.9% | [6] 11%

O=C(NNC(=O)c1ccncc1)c1ccncc1
inactive: [1] -22.9% | [2] 1.2% | [3] -9.45% | [4] -30.3% | [5] -2.4% | [6] -23.9%

CC(C)CC1NC(=O)C(C(C)C)NC(=O)CC(C)COC(=O)C(CC(C)C)N(C)C(=O)C(C(C)C)NC(=O)C(C(C)C)OC1=O (configuration not stated)
inactive: [1] -8.2% | [2] -3.7% | [3] 7.55% | [4] 7.95% | [5] 8.1% | [6] 14.3%

CCOC(=O)C1CC(O)c2ccc(Cl)cc2N1 (configuration not stated)
inactive: [1] 5.45% | [2] 10.2% | [3] 20.6% | [4] 16.1% | [5] 9.6% | [6] 6.15%

COC(=O)c1ccc(N=Nc2ncc(CC(NC(C)=O)C(=O)OC)[nH]2)cc1 (configuration not stated)
inactive: [1] -16.9% | [2] -46.9% | [3] 20.9% | [4] -34.5% | [5] 4.2% | [6] -13.4%

Clc1cc(OC2C3CC4CC(C3)CC2C4)nc(Cl)n1 (configuration not stated)
inactive: [1] 8.45% | [2] 1.45% | [3] 27.7% | [4] -1.1% | [5] 16.3% | [6] 65.8%

O=C(O)CCc1coc2ccc(O)cc12
inactive: [1] -0.45% | [2] 10.1% | [3] 8.4% | [4] -20.6% | [5] -6.1% | [6] 14.2%

N#CC(C#N)c1ccc(C(C#N)C#N)cc1
inactive: [1] -9.15% | [2] -6.75% | [3] 0.25% | [4] -16% | [5] -12.3% | [6] -1.55%

O=S1(=O)OCOS(=O)(=O)OCO1
inactive: [1] -24.9% | [2] -28.6% | [3] -14.2% | [4] -4.8% | [5] -13.8% | [6] -19.9%

NC(=O)C1C=CN(Cc2ccccc2)C=C1
inactive: [1] -5.2% | [2] 7.45% | [3] -0.65% | [4] -12.8% | [5] 23.4% | [6] 7.3%

CCOC(=O)Cc1csc(N=Nc2c(O)[nH]c3ccccc23)n1
inactive: [1] -2.55% | [2] -12.8% | [3] 10.6% | [4] 7.9% | [5] 5.85% | [6] 17.6%

NCC(O)c1cc(I)c(Oc2ccc(O)cc2)c(I)c1 (configuration not stated)
inactive: [1] 7.65% | [2] -19.8% | [3] -22.6% | [4] 12.3% | [5] -1.35% | [6] -11.5%

O=C1NC(N2CCCCC2)=N/C1=C\c1ccccc1
inactive: [1] 25.7% | [2] -8.45% | [3] -6.1% | [4] 23.7% | [5] -10.5% | [6] -16.4%

CCC(CO)Nc1nc2c(Cl)cc(Cl)cc2c2ccccc12 (configuration not stated)
inactive: [1] 11.1% | [2] 1.55% | [3] 18.4% | [4] -12.3% | [5] 12% | [6] 41.2%

COc1ccc([N+](=O)[O-])c(OC)c1
inactive: [1] 4.4% | [2] -19.1% | [3] -30.9% | [4] 17.2% | [5] -23.4% | [6] 9.05%

CCOC(=O)Nc1ccc([N+](=O)[O-])cc1[N+](=O)[O-]
inactive: [1] 15.9% | [2] -0.45% | [3] 16.2% | [4] 14.8% | [5] 8.6% | [6] 13.2%

COc1ccccc1C1(CBr)OCCO1
inactive: [1] -6.15% | [2] -7.7% | [3] 6.55% | [4] -5.4% | [5] -3.85% | [6] 9.4%

O=C(OCCOCBr)c1ccccc1
inactive: [1] -9.75% | [2] -32.5% | [3] 19.9% | [4] 18% | [5] 31.1% | [6] -14.3%

Brc1ccc(Nc2ccc(Br)cc2Br)c(Br)c1
inactive: [1] 28.2% | [2] 23.1% | [3] 16.6% | [4] 11.6% | [5] 3.8% | [6] 10.2%

O=S(=O)(OCC1CC2CCC1CC2)c1ccc(Br)cc1 (configuration not stated)
inactive: [1] -17.1% | [2] 1.9% | [3] 9.35% | [4] 0.8% | [5] 10.2% | [6] -22.9%

CN(C)c1ccccc1C(=O)N/N=C\c1ccc(O)c(O)c1
inactive: [1] 17.6% | [2] 14.2% | [3] 19.5% | [4] 5.75% | [5] 12.4% | [6] 22.2%

O=C1c2ccccc2C(c2ccccc2)C1c1ccccc1 (configuration not stated)
inactive: [1] 22.8% | [2] 15.9% | [3] 17.6% | [4] -16.6% | [5] 20.6% | [6] 0.8%

OCCS
inactive: [1] -7.35% | [2] 5.25% | [3] -8.4% | [4] -21.8% | [5] -3.45% | [6] -4.25%

COc1cc(C)cc2c(-c3c(OC(C)=O)cc(OC(C)=O)c4c3C[C@H](C)N(C(C)=O)[C@H]4C)cc(-c3cc(-c4c(OC(C)=O)cc(OC(C)=O)c5c4C[C@H](C)N(C(C)=O)[C@H]5C)c4cc(C)cc(OC)c4c3O)c(O)c12
inactive: [1] 41% | [2] 31.5% | [3] 34.5% | [4] 7.65% | [5] -44% | [6] 16.4%

CCSc1cc(=O)n(C)c(=O)n1C
inactive: [1] 13.6% | [2] 7.15% | [3] 21.3% | [4] 4.55% | [5] 5.25% | [6] -10.5%

COC(=O)c1nc(N)nc(C(=O)OC)c1C(=O)c1ccncc1
inactive: [1] -12.2% | [2] -19.9% | [3] 0.1% | [4] -16.1% | [5] -24.9% | [6] -4.45%
